From PubChem BioAssay
The sample as a whole holds a higher share of hits than the screen did.
HT1080NT lethal = kills 2HG-producing HT-1080-NT fibrosarcoma cells; HT-1080-NT fibrosarcoma viability, CellTiter-Glo ATP luminescence, 48 h; Potency, µM (titrated, usually from 46.1 µM), for the others: top-dose activity, negative = less viability, hits mostly cytotoxic; actives 1.6% (n = 360,000); AID 686970;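 note: NT is the 2HG producing partner of a matched IDH1 knockdown line; potency is the fitted concentration of half-maximal effect; 0% = DMSO-treated cells and -100% = media-only wells without cells; nearly all actives have a fitted effect of over 55% in size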
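HT-1080-NT; 750 cells/well; 5% FBS RPMI; 48 h compound, 37 degrees C; CellTiter-Glo luminescence; curve fitting and curve-class assignment.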
TDP1 cell CPT = growth inhibition of DT40 Tdp1-/-;hTDP1 cells with camptothecin (screen for TDP1 inhibitors); Potency, µM (titrated, usually from 46.2 µM), for the others: top-dose activity change, negative = growth inhibition, hits mostly inhibitors; chicken DT40 Tdp1-/-;hTDP1 cells + 20 nM CPT, ATP luminescence, 48 h; AID 686979; actives 12% (n = 420,000); note: potency is the fitted concentration of half-maximal effect; nearly all actives have a fitted effect of over 55% in size
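Chicken DT40 Tdp1-/- cells complemented with human TDP1, 400 cells/well, exposed to compounds plus 20 nM camptothecin for at least 48 h at 37 C; viability read as ATP content by CellTiter-Glo luminescence.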
DT40 TDP1 no CPT = qHTS for Inhibitors of human tyrosyl-DNA phosphodiesterase 1 (TDP1): qHTS in cells in absence of CPT; DT40 Tdp1-/- hTDP1 cells, no CPT, ATP luminescence, 48 h; Potency, µM (titrated, usually from 46.2 µM), for inactives: at the highest dose activity change, negative = growth inhibition, hits mostly inhibitors; actives 15% (n = 420,000); note: potency is the fitted concentration of half-maximal effect; nearly all actives have a fitted effect of over 55% in size
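A cellular qHTS used chicken DT40 cells lacking endogenous Tdp1 but carrying stably transfected human TDP1. Compounds were applied without camptothecin, and cell growth kinetics were judged by ATP-dependent luminescence after ≥48 hr.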
12-LOX inh = inhibitors of human 12S-lipoxygenase ALOX12 | P18054 | purified 12hLO, xylenol orange hydroperoxide absorbance | Potency, µM (top dose mostly 108 µM), inactives show top-dose activity change, negative = inhibition, usual class: inhibitors | actives 1.1% (n = 580,000) | AID 1671190; note: potency is the fitted concentration of half-maximal effect
Target sequence (P18054 whole entry, looked up): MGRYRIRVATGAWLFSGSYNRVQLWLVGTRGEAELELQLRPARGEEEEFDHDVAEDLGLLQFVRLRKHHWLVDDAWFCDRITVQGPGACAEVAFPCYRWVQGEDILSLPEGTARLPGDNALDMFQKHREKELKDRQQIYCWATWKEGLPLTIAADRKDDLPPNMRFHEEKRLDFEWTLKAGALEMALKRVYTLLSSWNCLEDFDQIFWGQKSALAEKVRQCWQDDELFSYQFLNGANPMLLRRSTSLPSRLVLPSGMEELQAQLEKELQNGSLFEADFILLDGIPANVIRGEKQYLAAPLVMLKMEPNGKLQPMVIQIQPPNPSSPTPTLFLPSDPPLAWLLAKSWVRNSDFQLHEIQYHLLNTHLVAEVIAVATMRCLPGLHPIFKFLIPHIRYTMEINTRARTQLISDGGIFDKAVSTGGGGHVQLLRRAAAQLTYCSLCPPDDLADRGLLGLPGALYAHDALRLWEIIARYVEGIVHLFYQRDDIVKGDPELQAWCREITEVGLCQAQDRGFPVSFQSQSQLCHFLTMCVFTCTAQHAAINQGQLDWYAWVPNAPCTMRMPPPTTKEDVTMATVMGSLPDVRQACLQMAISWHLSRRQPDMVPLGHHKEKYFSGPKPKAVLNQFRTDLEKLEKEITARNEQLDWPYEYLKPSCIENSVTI
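Purified human 12hLO (150 nM final) in 25 mM Hepes, 0.01% Triton X-100, pH 7.0 was preincubated 15 min at room temperature with compound. Then 40 uM arachidonic acid was added, 30 min. Hydroperoxide was read by Fe-XO absorbance ratio 573/405 nm.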
IL-1B inflam inh = inhibitors of inflammasome signaling (IL-1 beta secretion). THP-1 LPS/ATP IL-1B secretion, AlphaLISA, 16 h; active compounds read low. activity change, % at 57.5 µM. actives 4.7% (n = 360,000); in the data active = activity change below about -50%; inconclusive = mostly about -30% to -49%
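Secreted IL-1B measured by AlphaLISA bead assay after 16 h compound exposure of THP-1 cells; compounds (final up to 57.5 uM) added 1 h before LPS (250 ng/mL) and ATP (1.25 mM) stimulation; lower signal means less secretion.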
HT1080 IDH1KD tx = HT-1080 IDH1 knockdown cell toxicity (counter line); HT-1080 IDH1 knockdown viability, ATP luminescence, 48 h; Potency, µM (doses to about 46.1 µM), for the others: at the top dose activity, negative = toxicity, usual class: cytotoxic; actives 2% (n = 360,000); AID 686971;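 note: potency is the fitted concentration of half-maximal effect; 0% = DMSO wells and -100% = cell-free medium wells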
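% activity derives from luminescence (CellTiter-Glo), normalised to DMSO and no-cell wells. HT-1080-IDH1KD cells, 750/well, had 48 h compound exposure at 37 °C.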
Active calls of the source: *; i = inactive; ? = inconclusive; nt = no result shown; [ ] = another dose, or the depositor's remark. Unless noted, calls come from the whole dose curve; as a rule, active = well fitted curve in the direction sought with a large enough effect; inconclusive = small, poorly fitted or top-dose-only effect, or another doubt; inactive = no such curve, though single readings can be large; an effect the other way counts as inactive or inconclusive. Unless noted, % is set by controls: 0 for no effect and ±100 for the full control effect.

SMILES	HT1080NT lethal	TDP1 cell CPT	DT40 TDP1 no CPT	12-LOX inh	IL-1B inflam inh	HT1080 IDH1KD tx
O=C(CCCCCn1c(=O)[nH]c2ccccc2c1=O)N1CCN(c2cccc(C(F)(F)F)c2)CC1	nt	0.58µM*	0.58µM*	-14%	nt	nt
O=C(c1ccc2c(c1)OCO2)N1CC(c2noc(C3CCCN3CC3CC3)n2)C1 (stereo unspecified)	nt	nt	nt	28%	nt	nt
COc1ccc(N2Cc3c(NCCCc4ccccc4)ncnc3N(C)CC2=O)cc1	nt	nt	nt	30%	nt	nt
CCCCn1c(CN2CCN(c3cccc(Cl)c3)CC2)nc2c1c(=O)n(C)c(=O)n2C	2%	7.3µM*	6.5µM*	-14%	-8	2%
CC(C)c1cccc(NC(=O)CC2(C(=O)O)CCCC2)c1	nt	nt	nt	-5%	nt	nt
COc1ccc(S(=O)(=O)N2CC(=O)Nc3ccccc32)cc1Cl	3%	-5%	-3%	6.3µM*	-1	5%
Cc1c(C(=O)OCc2ccccc2)sc(=S)n1-c1ccc(Cl)cc1	nt	nt	nt	-51%	nt	nt
O=C(CSCc1ccc(Cl)cc1)Nc1ccc(O)cc1C(=O)O	14%	5%	-16%	6.3µM*	3	-15%
COc1ccccc1N1CCN(C(=O)CCN2C(=O)c3cccc4cccc(c34)C2=O)CC1	16%	?	?	-52%	7	15%
Cc1nnc(Sc2nc3c(c(=O)n(C)c(=O)n3C)n2Cc2ccc(Cl)cc2)s1	8%	?	16µM*	4%	20	1%
O=C(NCCc1ccco1)c1cc(COc2cccc(C(F)(F)F)c2)on1	-20%	?	?	276%	-83*	?
CC(C)(C)CNC1(Cc2cc(CCO)on2)COC1	nt	nt	nt	35%[176 µM]	nt	nt
COCCNC(=O)NC(=O)CSc1nc(-c2ccco2)nc2ccccc12	nt	nt	nt	-7%	nt	nt
CCc1nnc(CC)n1N	nt	nt	nt	45%	nt	nt
CN(C(=O)CCC1CCCCC1)C1(c2ccccc2Cl)CCCCC1=O (stereo unspecified)	nt	nt	nt	4%	nt	nt
COc1ccc(-n2cc(CNCCc3cscn3)c(-c3ccccc3Cl)n2)cc1	-10%	16µM*	12µM*	-27%	-63*	-21%
Cc1nccc(-c2cccc(NC(=O)c3nccnc3N)c2)n1	nt	nt	nt	-24%	nt	nt
CCOc1ccc(S(=O)(=O)N2CCN(Cc3nc4ccc(C)cc4o3)CC2)cc1	nt	18µM*	?	-21%	nt	nt
Cc1nc([N+](=O)[O-])c(Sc2nc3ccc([N+](=O)[O-])cc3[nH]2)n1Cc1ccccc1	-14%	9.2µM*	8.2µM*	-13%	-76*	-10%
O=C(c1cc(-c2ccccn2)nc2c(Cl)cccc12)N1CCN(S(=O)(=O)c2ccccc2)CC1	-3%	?	21µM*	-20%	-22	-3%
Cc1c(-c2cccc(Cl)c2)nc2ccccc2c1C(=O)NC1CCCCCCCCCCC1	nt	nt	nt	-15%	nt	nt
COCCNC(=O)[C@H]1C[C@H](Oc2cccnc2)CN1C(=O)Cc1ccccc1	nt	nt	nt	26%	nt	nt
CCS(=O)(=O)c1c([N+](=O)[O-])ncn1C	?	5.2µM*	7.3µM*	-12%	-12	?
CCCCOc1ccc(NC2=NC3(CCCCC3)N=C(N)N2)cc1	?	5.2µM*	2.6µM*	?	-28	?
CCCC[C@@H]1CN=C(N)N1CC(C)(C)C	13%	?	23µM*	3%	14	8%
SMILES	HT1080NT lethal	TDP1 cell CPT	DT40 TDP1 no CPT	12-LOX inh	IL-1B inflam inh	HT1080 IDH1KD tx
COc1ccc(F)cc1C(=O)C1CCCN(Cc2cccn2-c2ccccn2)C1 (stereo unspecified)	?	?	16µM*	-11%	-17	?
COc1ccc(/C=C/C(=O)c2cc(Br)ccc2O)cc1OC	-4%	-26%	-29%	-8%	-17	-9%
O=C(NCCc1ccc2c(c1)OCCO2)c1ccc(NS(=O)(=O)c2cccs2)cc1	nt	nt	nt	11%	nt	nt
O=C(NC1CC1)c1ccc2c(c1)C1C3CCC(C3)C1C(c1ccccc1)N2 (stereo unspecified)	4%	?	26µM*	-14%	?	4%
CCOC(=O)c1ccc(NC(=O)Cn2nnc(-c3ccccc3)n2)cc1	-9%	?	?	0%	-20	-24%
Cc1cc(Br)c2c(c1)[C@](O)(c1cn(C)c3ccccc13)C(=O)N2C	?	16µM*	23µM*	2%	-9	?
COc1ccc(OC)c(NC(=O)COc2cccc(C)c2C)c1	nt	nt	nt	-5%	nt	nt
CSc1ccc(CNC(=O)C2CCN(c3nnc(-n4cccc4CNc4ccc(C)cc4)s3)CC2)cc1	nt	?	16µM*	-1%	nt	nt
CCN(CC)S(=O)(=O)c1ccc(NN)nc1	-18%	21µM*	?	?	86	?
CCCCCc1c(-c2cccc(F)c2)ncn1CCc1ccccc1OC	?	23µM*	18µM*	-71%	0	?
CCCCC(=O)Nc1sc(C(=O)N(CC)CC)c(C)c1C(=O)OC	0%	?	18µM*	35µM*	0	-4%
Cn1c(O)c(N=NC(=O)Cn2c(C(F)(F)F)nc3ccccc32)c2ccccc21	1%	21µM*	13µM*	-11%	11	9%
O=C(NCCc1csc(-c2ccc(Cl)cc2)n1)c1cccs1	nt	?	16µM*	-30%	nt	nt
CCOC(=O)c1ccc(N2CCCCC2)c(NS(=O)(=O)c2ccc(C)cc2)c1	?	?	21µM*	103%	60	?
CCCc1c(-c2cccc(F)c2)ncn1CCc1ccccc1OC	?	?	15µM*	-21%	-78*	?
CS(=O)(=O)c1ccccc1C(=O)Nc1ccc(-c2nc3ccccc3[nH]2)cc1	3%	-23%	?	-23%	-7	0%
CCCCN(C)CCNC(=O)c1nn(-c2ccc(OC)c(Cl)c2)c(=O)c2c1c1ccccc1n2C	nt	?	18µM*	-19%	nt	nt
CC1=Nc2cc(C(=O)NCCCN3CCN(C)CC3)ccc2Sc2ccc(C)cc21	-24%	?	18µM*	-2%	-2	-13%
CCOc1ccc(S(=O)(=O)N2CCCC(C(=O)N3CCOCC3)C2)cc1 (stereo unspecified)	9%	0%	-25%	0%	16	1%
COc1ccc(OC)c(C(=O)c2oc3cc(NC(=O)C(C)C)ccc3c2C)c1	nt	nt	nt	6%	nt	nt
